Laboratory results: PubChem BioAssay (EPA / NIEHS)
“And” between values parts separate entries of the source, which are not always exact repeats. Equal values may be shown once. Results filed as inconclusive are left out. The source made the active and inactive calls. Rule for the calls: active = hit-call score of the fitted dose curve at least 0.9, where 1 is the maximum; inconclusive = response in the unintended direction; inactive = score below 0.9.

Experiment: CCTE_Simmons_CellTiterGLO_HEK293T: Viability Assessment in CCTE's Assays for Thyroperoxidase (TPO) Inhibition, Simmons Lab (AID 2283665);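 for AC50: cells exposed to compound for 24 h before readout; actives reduce ATP signal below DMSO vehicle meaning cytotoxicity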
Procedure: CCTE_Simmons_CellTiterGLO_HEK293T is a cell-based, single-readout assay that uses HEK293T, a human kidney cell line, with measurements taken at 24 hours after chemical dosing in a 384-well plate.CCTE_Simmons_CellTiterGLO_HEK293T is the assay component measured from the CCTE_Simmons_CellTiterGLO_HEK293T assay. It is designed to make measurements of ATP content, a form of viability reporter, as detected with bioluminescence signals by Luciferase-coupled ATP quantitation technology. This is a secondary cytotoxicity assay to CCTE_Simmons_AUR_TPO to estimate a cellular tolerance limit.Data from the assay component CCTE_Simmons_CellTiterGLO_HEK293T was analyzed at the endpoint, CCTE_Simmons_CellTiterGLO_HEK293T, in the positive analysis fitting direction relative to DMSO as the negative control and baseline of activity. Using a type of viability reporter, measures of ATP content for loss-of-signal activity can be used to understand the viability. This assay was run in parallel with aeid 1508 as a means of indicating the range of chemical cytotoxicity or reactivity. To generalize the intended target to other relatable targets, this assay endpoint is annotated to the cell cycle intended target family, where the subfamily is cytotoxicity.
Human HEK293T cells (GenHunter; Nashville, Tennessee) were seeded overnight in 384-well, solid white assay plates (Greiner, BioExpress) at a density of 10 000 cells per well in 65 ul Dulbecco's Modified Eagle Medium (Life Technologies; Carlsbad, California) supplemented with 1% fetal bovine serum (HyClone; Logan, Utah). Test compounds were administered using the HDRT as described earlier to achieve a 0.5% final DMSO concentration. Cells were then incubated at 37C for 24 hr in a humidified 5% CO2 incubator. Cell Titer Glo (Promega; Madison, WI) reagent (25 ul) was then added by the BioTek MicroFlo and microplates were incubated at room temperature in the dark for 20min. Plates were read on a plate reader (FLUOStar Optima) using an endpoint luminescence protocol (top read). Three biological replicates of technical singles were run for every chemical concentration tested. A titrated range of DCNQ served as a positive control on each plate of the cytotoxicity screening assay.Test chemicals were administered as a titrated series of 8 concentrations from 5 nM up to 87.5 uM [final] for 24 hours prior to single endpoint detection. Three biological replicates of technical singles were run for every chemical concentration tested. Dimethylsulfoxide [DMSO] was used as the vehicle control. Dichlone [DCNQ] was used as the positive control and was administered as a titrated series of 8 concentrations from 1 nM up to 100 uM [final].

Row | Structure (SMILES) | AC50 | outcome
1 | CCCCCCCCCCCCc1cccc(S(=O)(=O)O)c1 | 30.4 µM (active) | 
2 | CC(C)(C)c1ccccc1O | 55.4 µM (active) | 
3 | COC(=O)Nc1cccc(OC(=O)Nc2cccc(C)c2)c1 |  | inactive
4 | O=C(O)C1(c2ccc3c(c2)OC[C@H](Cc2ccc(-c4ccccc4)cc2)[C@H]3O)CCCC1 | 13.3 µM (active) | 
5 | Nc1ccc(N)cc1 | 32 µM (active) | 
6 | CN(C)C(=S)S | 8.68 µM (active) | 
7 | O=C(NC(=O)c1c(F)cccc1F)Nc1ccc(Cl)cc1 |  | inactive
8 | N#CCC#N |  | inactive
9 | CCCCCCCCCCCCOS(=O)(=O)O | 31.9 µM (active) and 92.3 µM (active) | 
10 | O=C1c2ccccc2C(=O)C1C(=O)C(c1ccccc1)c1ccc(Cl)cc1 (stereo not given) | 36.4 µM (active) | 
11 | Nc1ncn[nH]1 |  | inactive
12 | CN(N=O)C(N)=O |  | inactive
13 | O=C(CBr)c1ccc(O)cc1 |  | inactive
14 | O=S1(=O)OC(c2cc(Br)c(O)c(Br)c2)(c2cc(Br)c(O)c(Br)c2)c2ccccc21 | 11.1 µM (active) | 
15 | O=c1[nH]c(=O)n(Cl)c(=O)n1Cl |  | inactive
16 | COc1ccc(N)cc1 | 4.71 µM (active) | 
17 | CCOP(=S)(OCC)SCS(=O)(=O)C(C)(C)C |  | inactive
18 | COc1ccccc1N |  | inactive
19 | CCOc1ccc(N)cc1 | 28.4 µM (active) | 
20 | N#CS |  | inactive
